Results published in PubChem BioAssay (NCATS).
Inconclusive results are not listed. Active and inactive are the calls of the source. Calls come from the whole dose curve; as a rule, active = well fitted cell-killing curve with a large enough effect; inconclusive = small, poorly fitted or top-dose-only effect, or effect the other way; inactive = no such curve, though single readings can be large or run the other way. Residues, ends and D or L forms follow the SMILES beside them. *: point of attachment. Cbz = O=C(OCc1ccccc1)*

experiment: qHTS of pediatric cancer cell lines to identify multiple opportunities for drug repurposing: Confirmatory screen for Saos-2 cells (AID 1347127); conditions: Saos-2 osteosarcoma cell viability; series mostly up to 45.9 µM; note: nearly all actives have a fitted effect of over 60% in size
Source text: Drug repurposing or repositioning has been offered as a strategy for drug development in oncology programs. This approach has special potential for childhood cancers and other rare or orphan diseases, where the expected return on new drug development has been a disincentive to pharmaceuticals.
In this project we exploit the poly-pharmacology of drugs to discover new indications via phenotypic screening of a panel of 19 well-characterized cell lines derived from solid tumors seen in children and adolescents. The goal is to identify approved drugs with previously unrecognized anticancer properties that has the potential to reveal new mechanisms and biological processes involved in carcinogenesis or drug resistance. We employed a titration-based paradigm (quantitative high-throughput screening or qHTS), where all compounds were tested at multiple concentrations for their effect on cell viability. Concentration-response curves (CRCs) were derived directly from the primary screen, and both potency and efficacy values were used to identify compounds with robust bioactivity profiles. We screened the NIH Chemical Genomics Center (NCGC) Pharmaceutical Collection (NPC) and Mechanism Interrogation Plate (MIPE) small molecule collections of approved and investigational compounds against these cell lines; and measured metabolically active cells after 48 hours of compound treatment as a proxy for cell viability.
Assay Submitter: Nathalia J. Martinez, National Center for Advancing Translational Sciences, National Institutes of Health, Rockville, MD, USA; email: natalia.martinez@nih.gov
[1] Shen, M et al. Quantitative high-throughput phenotypic screening of pediatric cancer cell lines identifies multiple opportunities for drug repurposing. Oncotarget 2017 Dec 19;9(4):4758-4772. PMID 29435139.
The cells were obtained from University of North Carolina (UNC), Pediatric Preclinical Testing Program (PPT), and Coriell Institute (CI).
qHTS cell viability assay:
Cells were assayed in growth media at a density of 500-1,000 cells/well. Five microliters of cells were dispensed into 1,536-well, white, solid-bottom, TC-treated plates (Greiner Bio One) using a multidrop dispenser and incubated at 37 degrees C, 5% CO2, under a humidified atmosphere for 5 hours. Twenty-three nanoliters of compounds and controls (neutral control DMSO or positive control bortezomib at final concentration of 2.3 µM) were subsequently transferred by Kalypsys pintool. For primary screens, the MIPE collection was tested at 11-point dilutions (final concentrations range from 0.78 nM to 46 µM) and the NPC collection at 8-point dilutions (final concentrations range from 0.59 nM to 46 µM). Compounds tested in follow-up screens were assayed at 11-point dilutions. Cells were incubated for 48 hours, followed by addition of 3 µL of CellTiter-Glo (Promega). After a 15 min incubation at room temperature, samples were analyzed for luminescence intensity using a ViewLux High-throughput CCD imager equipped with clear filters.
Potency is the fitted concentration of half-maximal effect.

Structure (SMILES) | Potency
N#CNC(=NCCCCCCOc1ccc(Cl)cc1)Nc1ccncc1 | 20.8 µM (active)
Cn1cc(CNCC2CCN(c3ncc(C(=O)NO)cn3)CC2)c2ccccc21 | 0.208 µM (active)
O=S(=O)(O)CCSSCCS(=O)(=O)O | inactive
CCc1cnn2c(NCc3ccc[n+]([O-])c3)cc(N3CCCC[C@@H]3CCO)nc12 | inactive
COC1=C2C[C@@H](C)C[C@H](OC)[C@@H](O)[C@@H](C)C=C(C)[C@H](OC(N)=O)[C@@H](OC)C=CC=C(C)C(=O)NC(=CC1=O)C2=O | 0.928 µM (active)
CNC(=O)Nc1ccc(-c2nc(N3CC4CCC(C3)O4)c3cnn(C4CCC5(CC4)OCCO5)c3n2)cc1 | 1.31 µM (active)
NC(=O)Nc1cc(-c2ccc(CN3CCOCC3)cc2)sc1C(N)=O | 13.1 µM (active)
CN(CC(=O)N(Cc1ccc(C2CCCCC2)cc1)c1ccc(C(=O)O)c(O)c1)S(=O)(=O)c1c(F)c(F)c(F)c(F)c1F | 26.1 µM (active)
Cc1cnc(Nc2ccc(N3CCN(C)CC3)cc2)nc1Nc1cccc(S(=O)(=O)NC(C)(C)C)c1 | 3.69 µM (active)
CN(C)c1ccc(C(=O)NCCCCCCC(=O)NO)cc1 | 2.93 µM (active)
CC(C)C[C@H](NC(=O)CNC(=O)c1cc(Cl)ccc1Cl)B1OC(=O)CC(CC(=O)O)(C(=O)O)O1 (stereo not given in full) | 4.65 µM (active)
O=C(C=CC=Cc1ccc2c(c1)OCO2)N1CCCCC1 | inactive
COC(=O)C=CC(=O)OC | inactive
O=C(C=CC#Cc1cccc(NS(=O)(=O)c2ccccc2)c1)NO | 2.93 µM (active)
CC(C=CC(=O)NO)=C[C@@H](C)C(=O)c1ccc(N(C)C)cc1 | 1.85 µM (active)
O=C1NC(=O)[C@@H](c2cn3c4c(cccc24)CCC3)[C@H]1c1c[nH]c2ccccc12 | 0.928 µM (active)
Oc1ccc(-c2ccc(-c3cc(Nc4cccc(CNC5CC5)c4)n[nH]3)cc2)c(O)c1 | 9.27 µM (active)
CC(=O)O[C@@]12CO[C@H]1C[C@H](O)[C@@]1(C)C(=O)[C@H](O)C3=C(C)[C@@H](OC(=O)C(O)[C@@H](NC(=O)OC(C)(C)C)c4ccccc4)C[C@@](O)([C@@H](OC(=O)c4ccccc4)[C@@H]21)C3(C)C (stereo not given in full) | 0.0131 µM (active)
C[C@H]1[C@@H](OC(=O)CCC(=O)O)O[C@@H]2O[C@@]3(C)CC[C@@H]4[C@H](C)CC[C@@H]1[C@@]24OO3 | 1.31 µM (active)
O=C1NC(=O)C(=Cc2ccc3nccc(-c4ccncc4)c3c2)S1 | 2.93 µM (active)

Structure (SMILES) | Potency
CC(N[C@H]1CCCC[C@H]1NC(=O)c1ccc(Cl)cc1)c1cccc2ccccc12 (stereo not given in full) | 26.1 µM (active)
COc1cc(O)c2c(c1)C1OC1C[C@H](O)[C@H](O)C(=O)C=CC[C@H](C)OC2=O (stereo not given in full) | 9.27 µM (active)
CC(C=CC1=C(C)CCCC1(C)C)=CC=CC(C)=CC(=O)Nc1ccc(O)cc1 | 38 µM (active)
CC(C)C[C@@H](C=O)NC(=O)[C@H](CC(C)C)NC(=O)[C@H](CC(C)C)NC(=O)OCc1ccccc1 (Cbz-Leu-Leu-Leu-aldehyde) | 1.47 µM (active)
CCS(=O)(=O)Nc1ccc2[nH]c(O)c(C(=Nc3ccc(CN4CCCCC4)cc3)c3ccccc3)c2c1 | 0.737 µM (active)
CCN(CC)CCNC(=O)c1c(C)[nH]c(C=C2C(=O)Nc3ccc(F)cc32)c1C | 26.9 µM (active)
O=C1c2c(O)cccc2[C@@H]([C@@H]2O[C@H](CO)[C@@H](O)[C@H](O)[C@H]2O)c2cc(CO)cc(O)c21 | inactive
COc1cccc2c1C(=O)c1c(O)c3c(c(O)c1C2=O)C[C@@](O)(C(=O)CO)C[C@@H]3O[C@H]1C[C@H](N)[C@@H](O)[C@H](C)O1 | 0.293 µM (active)
CNC(=O)c1ccc(Nc2cc(Nc3ccccc3S(=O)(=O)C(C)C)c3cc[nH]c3n2)nc1 | 5.85 µM (active)
CC(C)N1[N]C(=C2C=c3cc(O)ccc3=N2)c2c(N)ncnc21 | 10.4 µM (active)
CC(=O)NCC(=O)N1[C@H]2CC[C@H]1c1cc(Nc3ncc(C(F)(F)F)c(NC4CCC4)n3)ccc12 | 0.585 µM (active)
O=C(NCc1ccccc1)[C@H](Cc1ccccc1)NC(=O)[C@@H]1O[C@@H]1C(=O)NCCc1ccc(O)cc1 | inactive
C[C@@]12C(=O)OC(=O)[C@@]1(C)C1CCC2O1 | 2.61 µM (active)
C=CC(=O)Nc1cccc(Nc2nc(NC3CCC(N(C)C)CC3)nc3c2ncn3C(C)C)c1 (stereo not given) | 1.65 µM (active)
CC(C)(N)c1ccc(-c2nc3ccccc3nc2-c2ccccc2)cc1 | 0.737 µM (active)
C=C1C(=CC=C2CCC[C@]3(C)[C@@H]([C@H](C)CCCC(C)(C)O)CC[C@@H]23)C[C@@H](O)C[C@@H]1O | inactive
COc1ccc(S(=O)(=O)Nc2cccnc2Nc2ccc(O)cc2)cc1 | 0.522 µM (active)
CC(C)NC[C@@H](C(=O)N1CCN(c2ncnc3c2[C@H](C)C[C@H]3O)CC1)c1ccc(Cl)cc1 | 6.57 µM (active)
COc1cc([C@@H]2c3cc4c(cc3[C@@H](O[C@@H]3O[C@@H]5CO[C@@H](c6cccs6)O[C@@H]5[C@H](O)[C@@H]3O)[C@H]3COC(=O)[C@H]23)OCO4)cc(OC)c1O | inactive
FC(F)c1nc2ccccc2n1-c1nc(N2CCOCC2)nc(N2CCOCC2)n1 | 0.827 µM (active)
